Source: PubChem BioAssay
Most compounds without a hit are left out; they make up all but 4% or so of the library.
Peg3 prom inh: reduces Peg3 promoter-driven luciferase expression in HeLa | HeLa PEG-Prom luciferase reporter, luminescence, overnight | inhibition, % at 20 µM | AID 588405 | hit rate 1.7% among 360,000;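 active means inhibition of at least 50% at 20 µM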
TWEAK Fn14 block: TWEAK-Fn14 signaling inhibition | TWEAK-stimulated Fn14 reporter cells, luciferase luminescence, 8 h | inhibition, % at 10 µM | hit rate 2% among 360,000 | AID 1159606; in the data active means inhibition above about 50%
CF NFkB block: cystic fibrosis NF-kB activation inhibition; AID 588850; KKLEB NF-kB-GFP reporter, PAF-induced, GFP fluorescence overnight; inhibition, % at 5 µM; hit rate 0.86% among 360,000;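 active means at least 50% inhibition at 5 µM, scaled per plate between neutral and stimulator controls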;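 further: PAF is a Pseudomonas aeruginosa culture filtrate used as stimulus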
TROY signal inh: blocks TROY-dependent signaling in reporter cells; Q293 LMP1-TROYcd NF-kB luciferase reporter, 4 h; inhibition, % at 10 µM; hit rate 0.98% among 360,000; AID 1347056;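 active means compounds whose plate-normalised and pattern-corrected inhibition of the luciferase reporter signal at the single screening dose is 50% or more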
KKLEB cytotox: CF airway cell cytotoxicity counter-screen | KKLEB CF airway cells viability, ATPlite luminescence, overnight; hits give low values; cells stimulated with P. aeruginosa culture filtrate | activity change (cytotoxicity), % at 5 µM | AID 602141 | hit rate 0.36% among 360,000;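 active means corrected activity change at or below -50% at 5 µM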
HIF-2a block: blocks HIF-2a reporter activity; 786-0 RCC cells HIF-2a reporter, luciferase luminescence, overnight; AID 624352; inhibition, % at 18.8 µM; hit rate 0.72% among 360,000;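 active means inhibition of the luminescence signal of 40% or more relative to plate controls, in a single-dose primary screen at 18.75 µM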
Of the large screens only hits and unclear results are named; the others gave an inactive call; ! = not active in a repeat.

Brc1cc2c(cc1C1OCCCO1)OCO2	none
CN(C)c1ccc(NC(=O)c2cnsn2)cc1	TWEAK Fn14 block 73.8
CC1CCCN(C(=O)CSc2ncccn2)C1 (stereo not drawn)	none
CN(C)CCNC(=O)c1sc2cccc(F)c2c1Cl	none
Cc1ccc(-c2cc(C(=O)Nc3cc(C(=O)O)ccc3C)c3ccccc3n2)cc1	none
CCC1(C)Cc2ccccc2-c2nc(SCC(N)=O)[nH]c(=O)c21 (stereo not drawn)	TROY signal inh 53.2
CCCCCCC(C)OC(=O)c1ccccc1C(=O)O (stereo not drawn)	none
NC(Cc1ccc(C(F)(F)F)cc1)c1csc(Nc2ccccn2)n1 (stereo not drawn)	Peg3 prom inh 105
CCc1ccc(OCC(=O)NC(NC(=S)Nc2ccccc2)C(Cl)(Cl)Cl)cc1 (stereo not drawn)	TWEAK Fn14 block 74, TROY signal inh 53
O=C(CCC1CCCC1)NNC(=O)c1ccccc1O	none
C=CC[C@@H](CC(=O)N(CCO)Cc1ccccc1)C(=O)N[C@H](COC(=O)[C@@H](CC=C)Cc1ccc(F)cc1)Cc1c[nH]c2ccccc12	Peg3 prom inh 55, TWEAK Fn14 block 51
COc1ccc2cc(-c3cc(C(=O)OCC(=O)Nc4c(C)n(C)n(-c5ccccc5)c4=O)c4ccccc4n3)ccc2c1	TWEAK Fn14 block 60
COc1cc(/C=N/NC(=S)Nc2cccc(C(=O)O)c2)cc(OC)c1OC	none
COc1ccc(S(=O)(=O)Nc2cccc(S(=O)(=O)N(C)C)c2)cc1[N+](=O)[O-]	none
CCCCCCCCCCOC(=O)Cn1c(COc2ccc(OC)cc2)[n+](C)c2ccccc21	Peg3 prom inh 105.3, TWEAK Fn14 block 61.6, TROY signal inh 65.2!
CN(C)C(=O)c1ccc(-n2nc(C(F)(F)F)c3c2CCCC3)cc1	TWEAK Fn14 block 58.7 (no result: TROY signal inh)
CCOC(=O)C1CCCN(C2=NC(=O)/C(=C/c3ccc(N(C)C)cc3)S2)C1 (stereo not drawn)	none
O=C(c1cccs1)c1ccc(-c2cccs2)s1	TWEAK Fn14 block 61
O=S(=O)(Nc1nc2ccccc2nc1Cl)c1ccccc1C(F)(F)F	TWEAK Fn14 block 50
Cn1nc(C(=O)Nc2ccc(S(=O)(=O)N3CCCCC3)cc2)ccc1=O	TWEAK Fn14 block 104
CC(=O)OCC(=O)C1(O)CCC2C3CC(F)C4=CC(=O)CCC4(C)C3C(O)CC21C (stereo not drawn)	CF NFkB block 76
Cc1c(C(=O)Nc2ccc3c(c2)OCCO3)cnn1C	TWEAK Fn14 block 91.3, TROY signal inh 73.5
Cc1ccccc1Oc1ccc2c(c1)[C@@H]1C[C@H](N(C)C(=O)Nc3cc(Cl)cc(Cl)c3)[C@H]([C@H](C)O)C(=O)N1CC2	Peg3 prom inh 68.1
NC(Cc1cnc[nH]1)c1csc(Nc2ccc(C(F)(F)F)cn2)n1 (stereo not drawn)	none
COc1ccc(C(C(=O)NC2CCCCC2)N(Cc2cccs2)C(=O)Cc2c[nH]c3ccccc23)cc1 (stereo not drawn)	TWEAK Fn14 block 64.7
CCc1cc(C(=O)N/N=C/c2ccc(O)cc2O)c2ccccc2n1	Peg3 prom inh 51.7
CCOc1ccccc1CNC(=O)Cn1nc(C)c2c(C)n(-c3ccc(C)cc3)nc2c1=O	TWEAK Fn14 block 58
Brc1ccc(OCc2ccccc2)c(CNCc2ccncc2)c1	Peg3 prom inh 50.6, TROY signal inh 51.7
COc1cccc2c1oc1c(SCc3nc4ccccc4[nH]3)nc(C)nc12	none
Cc1cc(O)ccc1N/C=C/c1onc(C)c1[N+](=O)[O-]	KKLEB cytotox -52.0
CCOC(=O)c1cnc2c(ccc3ccccc32)c1N	none
COc1ncnc2c1ncn2CCCN(C)Cc1ccco1	none
CCOc1ccc(NC(=O)COC(=O)c2c[nH]c3ccccc23)cc1	none
Cc1ccc(-c2ccc(/C=N\NC(=O)c3cc4c(ccc5ccccc54)o3)o2)cc1[N+](=O)[O-]	Peg3 prom inh 90.8
CCN1C(=O)S/C(=C/c2ccc(Sc3nc4ccccc4[nH]3)o2)C1=O	TWEAK Fn14 block 79.2
CN1CCN(C2Cc3ccc(F)cc3Sc3cc(F)c(Cl)cc32)CC1 (stereo not drawn)	Peg3 prom inh 107
O=C(NCC(=O)N1CCCC(C(F)(F)F)C1)c1ccco1 (stereo not drawn)	none
c1ccc(-c2oc3ncnc(NCCCN4CCOCC4)c3c2-c2ccccc2)cc1	none
CCOC(=O)N1CCN(C(=O)C[C@@H]2C[C@@]3(C(=O)OCC)CCC=C3N(Cc3ccccc3)C2=O)CC1	none (no result: Peg3 prom inh, CF NFkB block, KKLEB cytotox)
